PMC7819943, “Rice protein-binding microarrays: a tool to detect cis-acting elements near promoter regions in rice”
Whole data set: some 39,000 sequences, median “fluorescence intensity (a.u.)” near 4,300, cut for the highest 2% near 39,000. For the sample, the highest values were picked, then their nearest neighbours and some sequences at random.

Each sequence was assayed against T1, OsSMF1 (Oryza sativa, UniProt Q6ZLB0 1-436) (assay: protein-binding microarray (RPBM); PBS, 2% BSA, 51.3 ng/ul salmon testes DNA, 50 uM zinc acetate, 200 nM TF, 25 C, 1 h; high values mean tight binding). Conditions: protein: recombinant; tags: N-terminal polyhistidine and DsRed monomer fusion (pET32a); chain copies: 2; label: CyDye5-dUTP incorporated in the synthesized complementary strand; 3' TTTTT single-stranded linker to array surface; dsDNA, one strand shown.
T1 sequence: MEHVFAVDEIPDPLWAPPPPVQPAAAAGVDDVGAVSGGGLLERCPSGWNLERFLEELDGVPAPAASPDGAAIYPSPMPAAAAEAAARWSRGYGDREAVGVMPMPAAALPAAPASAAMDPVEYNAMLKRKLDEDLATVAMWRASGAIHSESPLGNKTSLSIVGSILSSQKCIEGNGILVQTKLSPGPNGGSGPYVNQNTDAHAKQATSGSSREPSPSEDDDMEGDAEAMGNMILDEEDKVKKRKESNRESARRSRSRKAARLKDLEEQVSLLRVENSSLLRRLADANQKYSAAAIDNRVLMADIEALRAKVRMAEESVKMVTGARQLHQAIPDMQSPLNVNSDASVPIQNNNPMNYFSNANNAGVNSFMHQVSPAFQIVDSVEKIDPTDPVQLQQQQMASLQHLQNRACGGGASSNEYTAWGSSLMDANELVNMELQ
Procedure, shortened: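 A custom Agilent array was converted to double-stranded form by primer extension with Cy5-dUTP and blocked with 2% BSA. Protein at 200 nM in PBS with 2% BSA, salmon testes DNA and 50 µM zinc acetate was applied for 1 h at 25 °C, followed by washing. The proteins were polyhistidine–DsRed N-terminal fusions of transcription factors, expressed in E. coli BL21-CodonPlus and Ni–NTA-purified. The binding signal is per-feature fluorescence intensity (arbitrary units) from an Axon 4000B scanner.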
“AAACCCAAGCAAACCAGCAGCTACTAAGCAAAGCACAACCCGGAGTCACCTAGTGCAG” was tested, and the binding signal was 33900 fluorescence intensity (a.u.). “GGCGGAGAGGGTATGGACAACAGCGCCGAGGTGGCGTGGCCGGAGTCACCTAGTGCAG” was tested, and the binding signal was 5480 fluorescence intensity (a.u.). In the case of “GACATGTAGGACCCACGTGAGTCAATGACACGTGGGTCAGCGGAGTCACCTAGTGCAG”, the binding signal is reported as 23800 fluorescence intensity (a.u.). “GACTACGCGTACGCCACGCCACAACGCTTCTCGCTCTCCCCGGAGTCACCTAGTGCAG” was tested, and the binding signal was 4510 fluorescence intensity (a.u.). For “CTCCGTCCACTGGACAGGGCAGAGGCTGCCTACCAGACACCGGAGTCACCTAGTGCAG”, the binding signal was 4640 fluorescence intensity (a.u.). In the case of “CCTAGCCCTCCTCCTACTCCTCTGCAATGGTAGATTGCGCCGGAGTCACCTAGTGCAG”, the binding signal is reported as 47700 fluorescence intensity (a.u.). For “ATTTGTCTTATGTATATGCTGTATAGGATCTATGGACGCCCGGAGTCACCTAGTGCAG”, the binding signal was 3520 fluorescence intensity (a.u.). “TCAAATTGAAAGTTTCCAAAATTTTCAAATCTGGACTTGACGGAGTCACCTAGTGCAG” was tested, and the binding signal was 43500 fluorescence intensity (a.u.). For “GTCCAGCCTCCTCCTCCGCTGACCTCCTCGCGGTCTTCTCCGGAGTCACCTAGTGCAG”, the binding signal was 4520 fluorescence intensity (a.u.). “GGAAGAAGGCCGCCGACGCACAACAGAGGCGGCGGCGGGGCGGAGTCACCTAGTGCAG” was tested, and the binding signal was 3510 fluorescence intensity (a.u.). With “GAGAAGAAGGCCACCTCACCACTAAAGGAGGAGGAGGAGGCGGAGTCACCTAGTGCAG” the binding signal was 43500 fluorescence intensity (a.u.). For “CCCTTACACCGCCCTGTGAACAGTCACTGACAATCCTGGCCGGAGTCACCTAGTGCAG”, the binding signal was 4330 fluorescence intensity (a.u.). With “ATACTTCCATTTGTGCCATACATTTTGTCATTTCGACCTGCGGAGTCACCTAGTGCAG” the binding signal was 3330 fluorescence intensity (a.u.). In the case of “AATCTCGGTGCTGAGTGGACATGAATGAATGATGGAATCTCGGAGTCACCTAGTGCAG”, the binding signal is reported as 4150 fluorescence intensity (a.u.). For “CCATCCCATGGTGGGCCGGTTAGTTCTGTTCCTGGGCCATCGGAGTCACCTAGTGCAG”, the binding signal was 64400 fluorescence intensity (a.u.). In the case of “GCCTCACAACCCGCATGGACACTGACATCGGCATCATCATCGGAGTCACCTAGTGCAG”, the binding signal is reported as 4260 fluorescence intensity (a.u.). “CGGCGGCTTCTTGTTGGTGACGCCGCACGGCATGGTTGATCGGAGTCACCTAGTGCAG” was tested, and the binding signal was 5370 fluorescence intensity (a.u.). With “CCCGCGCCGCGGCGGATCGATGGAGCTGTTCGAGCGCGCGCGGAGTCACCTAGTGCAG” the binding signal was 3160 fluorescence intensity (a.u.). For “AGAGGGTGGAGGAGCTGACTAGATTGCACTAGGTCTCGATCGGAGTCACCTAGTGCAG”, the binding signal was 42000 fluorescence intensity (a.u.). “ATTTATATTTTAAAATATACTTTTATATGACACTAATTTTCGGAGTCACCTAGTGCAG” was tested, and the binding signal was 3170 fluorescence intensity (a.u.). With “CGAGAGGTACCGCGCGCTGCCGGCGGAGAAGCGGGCGAGGCGGAGTCACCTAGTGCAG” the binding signal was 41500 fluorescence intensity (a.u.). With “TATGATTTTAAATTCGTCATACTCTAGTTAGCCTAGAAAACGGAGTCACCTAGTGCAG” the binding signal was 3430 fluorescence intensity (a.u.). In the case of “GCGAGCTGTGCCGTTCTTGATCACCGAGGCGATGGCGGCGCGGAGTCACCTAGTGCAG”, the binding signal is reported as 39200 fluorescence intensity (a.u.). In the case of “GTCTTTCTTCAATTGTTATTATTGTCATAAATCAGGAGAACGGAGTCACCTAGTGCAG”, the binding signal is reported as 22600 fluorescence intensity (a.u.). For “AATGTCCCATCTTTCGTGTGTAAGGCACGTTAGTCTCAGGCGGAGTCACCTAGTGCAG”, the binding signal was 4290 fluorescence intensity (a.u.). For “CGCATCCCGGCCCATCCGCCTCGTCAGCGGCGGCGCACCACGGAGTCACCTAGTGCAG”, the binding signal was 10800 fluorescence intensity (a.u.). In the case of “CAAATTTTAATCCTAGAAAAGCTTATATTTGAAGGAGAAGCGGAGTCACCTAGTGCAG”, the binding signal is reported as 31100 fluorescence intensity (a.u.). For “AGAGGGACGTCGACGCGTGGTGCCGTGGTGGTGTCGCTCGCGGAGTCACCTAGTGCAG”, the binding signal was 3400 fluorescence intensity (a.u.). With “TGACAGCCACAAGTATGATGTGATAAAGTGTGGCTATAAACGGAGTCACCTAGTGCAG” the binding signal was 65500 fluorescence intensity (a.u.). For “GCGCAGGCAACCACCCCACCCTTCTTCTCGAAACCTCTTCCGGAGTCACCTAGTGCAG”, the binding signal was 3290 fluorescence intensity (a.u.). In the case of “TGCGGATCTAATTGCCACGTAAGCGCCACGACAATGACACCGGAGTCACCTAGTGCAG”, the binding signal is reported as 16800 fluorescence intensity (a.u.). In the case of “GAGTAGAGGTGGGAGGAAGCGGTGGTGTGGTGGGGTGGGGCGGAGTCACCTAGTGCAG”, the binding signal is reported as 8310 fluorescence intensity (a.u.). With “TATCATTTGTCAAACACACCCATATCCCATTTGCCAATCACGGAGTCACCTAGTGCAG” the binding signal was 3890 fluorescence intensity (a.u.). For “GGATCCGGGCATCTGGCTGCCCCGCCGCCACTCCGCCTAGCGGAGTCACCTAGTGCAG”, the binding signal was 3330 fluorescence intensity (a.u.). With “CCGTGCTACAGCTGGCTACAAATATGTAGCCCTATGCTCTCGGAGTCACCTAGTGCAG” the binding signal was 18300 fluorescence intensity (a.u.). In the case of “AAAGAATGACGATATGATGTGAGAAGTTTGTGAAGACTTGCGGAGTCACCTAGTGCAG”, the binding signal is reported as 41100 fluorescence intensity (a.u.). For “GGTAATGGGAGAGGCTGATGTGGCGTGAAATCTCTTGCGTCGGAGTCACCTAGTGCAG”, the binding signal was 16800 fluorescence intensity (a.u.). In the case of “TACAAGTATAAAACTTTAGATACGTGGGATTAACACGTCACGGAGTCACCTAGTGCAG”, the binding signal is reported as 6470 fluorescence intensity (a.u.). “CCTGAAGTTCTAGATGTTGATTTTGTCATGATGATCTAATCGGAGTCACCTAGTGCAG” was tested, and the binding signal was 4580 fluorescence intensity (a.u.). For “TTTCCTTGGAGAATCCAGATCAGCTTCCTAATCACCCTCACGGAGTCACCTAGTGCAG”, the binding signal was 4040 fluorescence intensity (a.u.). For “TACCAGTGTCACGCAGTGACGCAATGGATCATGCTATCCACGGAGTCACCTAGTGCAG”, the binding signal was 4450 fluorescence intensity (a.u.). For “GCCGGTCGAACCGCCCGAACACCTACGGTCAGACCGCTGCCGGAGTCACCTAGTGCAG”, the binding signal was 3360 fluorescence intensity (a.u.).
